This is an account of results in article PMC4336329 (PLoS ONE, 2015).

Screen size: about 310,000 compounds; about 14,000 (4.5%) showed an effect of 50% or more. Effects have a minus sign here. This excerpt belongs to a sample that is enriched for strong results.
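Further: peak tail current of the secondary pulse compared with the same well before compound.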

The target in the assay is human ether-à-go-go-related gene (hERG) potassium channel (human, UniProt Q12809). Briefly: primary screen, population patch clamp on CHO cells stably expressing hERG; higher = less effect of the substance.
human ether-à-go-go-related gene (hERG) potassium channel, sequence (Q12809 whole entry, looked up): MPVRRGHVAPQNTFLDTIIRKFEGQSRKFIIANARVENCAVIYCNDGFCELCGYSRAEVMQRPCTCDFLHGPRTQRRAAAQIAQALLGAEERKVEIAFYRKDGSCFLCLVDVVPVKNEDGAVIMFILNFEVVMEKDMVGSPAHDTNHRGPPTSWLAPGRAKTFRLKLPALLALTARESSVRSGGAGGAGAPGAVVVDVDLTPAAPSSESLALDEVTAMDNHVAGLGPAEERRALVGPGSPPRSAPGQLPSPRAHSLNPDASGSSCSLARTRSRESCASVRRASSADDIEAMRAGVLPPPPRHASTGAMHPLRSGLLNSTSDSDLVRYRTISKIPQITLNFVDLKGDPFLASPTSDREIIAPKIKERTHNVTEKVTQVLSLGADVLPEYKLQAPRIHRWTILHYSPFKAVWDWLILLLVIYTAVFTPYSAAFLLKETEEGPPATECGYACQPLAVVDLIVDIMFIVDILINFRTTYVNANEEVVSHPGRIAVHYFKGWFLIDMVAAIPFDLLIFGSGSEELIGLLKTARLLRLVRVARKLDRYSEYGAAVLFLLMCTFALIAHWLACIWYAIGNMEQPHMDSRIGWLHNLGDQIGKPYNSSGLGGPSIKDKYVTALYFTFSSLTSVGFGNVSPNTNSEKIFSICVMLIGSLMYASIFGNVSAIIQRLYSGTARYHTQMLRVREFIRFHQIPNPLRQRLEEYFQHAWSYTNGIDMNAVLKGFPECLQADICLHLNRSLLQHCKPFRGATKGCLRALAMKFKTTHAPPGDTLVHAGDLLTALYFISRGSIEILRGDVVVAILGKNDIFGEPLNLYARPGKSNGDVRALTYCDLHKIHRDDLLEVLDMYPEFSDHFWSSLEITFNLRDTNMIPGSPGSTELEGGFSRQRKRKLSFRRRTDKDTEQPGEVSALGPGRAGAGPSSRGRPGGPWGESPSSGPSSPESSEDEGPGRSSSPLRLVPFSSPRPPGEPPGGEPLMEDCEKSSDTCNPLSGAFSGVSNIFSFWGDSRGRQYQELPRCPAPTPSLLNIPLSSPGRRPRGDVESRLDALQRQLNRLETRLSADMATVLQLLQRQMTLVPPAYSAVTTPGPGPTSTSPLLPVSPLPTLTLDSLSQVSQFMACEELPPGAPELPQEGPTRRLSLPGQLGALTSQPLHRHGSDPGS
As to `COc1ccc(C(=O)Nc2ccc(NC(C)=O)cc2)cc1S(=O)(=O)N(C)Cc1ccccc1`, the “hERG current change (%, negative = inhibition) at 10uM” value was 10.3%.

`CC(=O)c1c(N2CCCC2)nc(=S)n(-c2ccccc2)c1C`: the “hERG current change (%, negative = inhibition) at 10uM” value is reported as -0.251%.

As to `COc1ccccc1-c1oc2ccccc2c1C#CCCCCO`, the “hERG current change (%, negative = inhibition) at 10uM” value is 22.6%.

As for `CC1=C(C(=O)OCC(C)C)C2(O)C(=O)c3ccccc3C2(O)N1` (centres unmarked), the “hERG current change (%, negative = inhibition) at 10uM” value was 3.4%.

For `COc1ccc(C2c3[nH]c4ccccc4c3CCN2CCCn2cccn2)c(C)c1C` (centres unmarked), the “hERG current change (%, negative = inhibition) at 10uM” value stood at -9.49%.

Turning to `O=c1cc2c(nn1Cc1ccc(Cl)cc1)-c1ccccc1CC2`, the “hERG current change (%, negative = inhibition) at 10uM” value is listed as -13.6%.

For `CCOc1ccc(C(=O)N2CCN(CCc3ccccc3)CC2)cc1OCC`, the “hERG current change (%, negative = inhibition) at 10uM” value is reported as -78.8%.

For the compound `O=C(Nc1ccc2c(c1)OCO2)c1ccc(CO)cc1`, the “hERG current change (%, negative = inhibition) at 10uM” value was 4.24%.

With `CC(=O)Nc1ccc(/C=N/N2C(=O)NC(C)(c3ccc(OC(F)F)cc3)C2=O)cc1` (centres unmarked), the “hERG current change (%, negative = inhibition) at 10uM” value is recorded as -10.5%.

`O=C(Oc1ccc(/C=N/NC(=O)c2ccccc2F)cc1)c1ccccc1`: the “hERG current change (%, negative = inhibition) at 10uM” value was 10.3%.

As for `Cc1cc(C)c2nc(N(CCCN(C)C)C(=O)c3ccc4c(c3)OCCO4)sc2c1.Cl`, the “hERG current change (%, negative = inhibition) at 10uM” value is -51.2%.

Take `CCN1CCN(C(c2ccccc2F)c2nnnn2Cc2ccc3c(c2)OCO3)CC1.Cl` (centres unmarked): the “hERG current change (%, negative = inhibition) at 10uM” value is -37.6%.

On to `CN(C)S(=O)(=O)N1CCc2ccccc2C1`, for which the “hERG current change (%, negative = inhibition) at 10uM” value was 2.94%.

Turning to `CN1C2CCC1CC(OC(=O)c1c[nH]c3ccccc13)C2.Cl` (centres unmarked), the “hERG current change (%, negative = inhibition) at 10uM” value is given as -40.2%.

With `N#Cc1ccc(S(=O)(=O)N2CCCN(c3ccc(C(F)(F)F)cn3)CC2)cc1`, the “hERG current change (%, negative = inhibition) at 10uM” value is -73.9%.

Take `COc1ccc(NC(=O)CN2CC(c3ccccc3)CC2=O)cc1OC` (centres unmarked): the “hERG current change (%, negative = inhibition) at 10uM” value is on record as 8.33%.

For `CCc1cc2c(=O)nc3n(c2s1)Cc1ccccc1/C3=C(/O)c1cccc([N+](=O)[O-])c1`, the “hERG current change (%, negative = inhibition) at 10uM” value is -4.6%.

Consider `CCN(CC(=O)Nc1c(F)cccc1F)C(=O)COc1ccc2c(c1)CCC2`, for which the “hERG current change (%, negative = inhibition) at 10uM” value is given as -2.81%.

In the case of `O=C(c1ccc(N2CCN(C3CC(=O)N(Cc4cccs4)C3=O)CC2)cc1)c1cccnc1` (centres unmarked), the “hERG current change (%, negative = inhibition) at 10uM” value is -73.5%.

In the case of `Cn1cnnc1Sc1ccc(C(F)(F)F)cc1[N+](=O)[O-]`, the “hERG current change (%, negative = inhibition) at 10uM” value is 2.45%.

As for `Cc1cc(C(=O)NC2CCCN(Cc3ccc(Cl)cc3)C2)n(C)n1` (centres unmarked), the “hERG current change (%, negative = inhibition) at 10uM” value is reported as -16%.

For the compound `O=C(NC(=O)c1cccc(F)c1)OC[C@@H]1CCCN2CCCC[C@H]12`, the “hERG current change (%, negative = inhibition) at 10uM” value is given as -36.7%.

`COc1ccccc1NC(=O)N1CCN(c2ccc3nnc(-c4ccc(F)cc4)n3n2)CC1`: the “hERG current change (%, negative = inhibition) at 10uM” value is -68.9%.

As to `O=c1cc(-c2ccccc2)oc2ccc(O)cc12`, the “hERG current change (%, negative = inhibition) at 10uM” value was -9.74%.

Turning to `O=[N+]([O-])c1ccc(N2CCN(c3ccccc3Cl)CC2)cn1`, the “hERG current change (%, negative = inhibition) at 10uM” value is given as -34.3%.

For `COc1ccccc1C(=O)N1CCN(CCNC(=O)C(=O)Nc2ccc(Br)c(C)c2)CC1`, the “hERG current change (%, negative = inhibition) at 10uM” value is listed as -48.8%.

On to `CCN1CCCC1CNCc1ccc(Cl)cc1Cl.Cl` (centres unmarked), for which the “hERG current change (%, negative = inhibition) at 10uM” value is on record as -64.6%.

Regarding `Cc1nc(N2CCN(c3ccccn3)CC2)c2c(C)c(C(=O)Nc3ccc(F)cc3)sc2n1`, the “hERG current change (%, negative = inhibition) at 10uM” value is listed as -76.4%.

Regarding `Cc1c(CCOC(=O)c2ccccc2)sc[n+]1Cc1ccccc1.[Cl-]`, the “hERG current change (%, negative = inhibition) at 10uM” value was -32.7%.

As to `CCn1nc(-c2ccccc2)nc2c(=O)n(C)c(=O)nc1-2`, the “hERG current change (%, negative = inhibition) at 10uM” value is reported as -27.6%.

As for `Cc1cc(C)cc(-n2cnc3cc(C(=O)O)ccc32)c1`, the “hERG current change (%, negative = inhibition) at 10uM” value was determined as 2.82%.

`Cc1ccc(CN2CCN(Cc3ccon3)CC2CCO)cc1` (centres unmarked): the “hERG current change (%, negative = inhibition) at 10uM” value turned out to be -11.1%.

Take `CCCOc1ccc(N2C(=O)CC(NCC(=O)OCC)C2=O)cc1` (centres unmarked): the “hERG current change (%, negative = inhibition) at 10uM” value came to 8.44%.

In the case of `Cc1ccccc1C(=O)O/N=C1\CCS(=O)(=O)c2sccc21`, the “hERG current change (%, negative = inhibition) at 10uM” value is 8.17%.

On to `CCCC(=O)N(CCN1CCOCC1)c1nc2c(C)cccc2s1.Cl`, for which the “hERG current change (%, negative = inhibition) at 10uM” value is on record as -7.14%.

In the case of `O=C(CN1C(=O)CSc2ccc(S(=O)(=O)N3CCCCC3)cc21)NCc1ccccc1Cl`, the “hERG current change (%, negative = inhibition) at 10uM” value was determined as -15.1%.

Regarding `COCC(C)OC(=O)c1c(N)n(CC(C)C)c2nc3ccccc3nc12` (centres unmarked), the “hERG current change (%, negative = inhibition) at 10uM” value is reported as -67.8%.

For `COc1ccc(OC)c(NC(=S)NCc2cccs2)c1`, the “hERG current change (%, negative = inhibition) at 10uM” value was determined as -18.3%.

For `O=C(COc1ccc(Cl)cc1)NCc1ccccc1`, the “hERG current change (%, negative = inhibition) at 10uM” value is -10.4%.

In the case of `COc1ccc(C(=O)C2CCCN(Cc3cn(C)nc3-c3ccccc3)C2)cc1F` (centres unmarked), the “hERG current change (%, negative = inhibition) at 10uM” value is given as -72.4%.

Take `COc1ccc(C2NC(=O)NC(C)=C2C(=O)OCC2CCCCC2)cc1OC` (centres unmarked): the “hERG current change (%, negative = inhibition) at 10uM” value is -2.11%.

Take `COc1ccc(C(=O)NCc2nnc(SCC(=O)N3CCCCC3)o2)cc1`: the “hERG current change (%, negative = inhibition) at 10uM” value was found to be 29.8%.

Regarding `CC1CC(C)CN(S(=O)(=O)c2cccc3nsnc23)C1` (centres unmarked), the “hERG current change (%, negative = inhibition) at 10uM” value worked out at 4.61%.

For `COc1ccc(N2CCN(C3CCCN(Cc4ccc(F)c(F)c4)C3)CC2)cc1` (centres unmarked), the “hERG current change (%, negative = inhibition) at 10uM” value is recorded as -64.6%.
